The whole screen tested about 340,000 compounds, of which about 8,500 (2.5%) were called active. The full list was thinned out, with actives kept by preference. A number with no mark means an inactive call.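 How the source made its calls: active means melting temperature shift of at least 10% of the positive control shift, at one fixed dose; inactive means the rest.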
Each compound was assayed on Glutamate receptor ionotropic, NMDA 3A (GRIN3A) ligand-binding domain (assay: binders of NR3A ligand-binding domain, primary screen, biophysical, differential scanning fluorimetry, uHTS (AID 1259313)). Conditions: NR3A LBD differential scanning fluorimetry, at 25 µM, active compounds read high, 0% = protein alone, 100% = glycine-bound protein.

| Structure (SMILES) | Tm shift relative to glycine control |
| --- | --- |
| O=C(NN1C(=O)C2C3C=CC(O3)C2C1=O)c1ccncc1 (configuration not stated) | 2.17% |
| Cc1ccc(CC2CC(=O)N(c3cc(C)ccc3C)C2=O)cc1 (configuration not stated) | -1.45% |
| CCOC(=O)Cc1csc(NC(=O)COc2ccc3c(C)cc(=O)oc3c2)n1 | -1.92% |
| COc1ccc(S(=O)(=O)N2CCCCC2)cc1NC(=O)c1cc([N+](=O)[O-])ccc1N1CCOCC1 | -1.87% |
| CN(CC(=O)NCCc1ccc(S(N)(=O)=O)cc1)CC(=O)Nc1ccc(F)c(F)c1F | -1.98% |
| CC(=O)C1=C(C)NC(C)=C(C(C)=O)C1c1cn(-c2ccccc2)nc1-c1cccs1 | -4.58% |
| CC(=O)Nc1ccc(C(=O)CSc2nc3ccc(C)cc3[nH]2)cc1 | -17.4% |
| O=C1NC(c2ccncc2)Nc2sc3c(c21)CCCC3 (configuration not stated) | 0.51% |
| COc1ccc(NC(=O)CN2C(=O)CSc3ccc(S(=O)(=O)N4CCC(C)CC4)cc32)cc1 | -2.6% |
| COc1ccccc1C(=O)OCC(=O)NCCNC(=O)COC(=O)c1ccccc1OC | -2.11% |
| COc1cc(OC)c(C(=O)NNC(=O)c2ccccc2-n2cccc2)cc1OC | -0.41% |
| Cc1ccc(S(=O)(=O)N2CCC3(CC2)OCCO3)c(C)c1 | -0.77% |
| CCC(=O)Nc1cc(C(F)(F)F)ccc1N1CCCC1 | 1.55% |
| CCOC(=O)c1c(-c2ccccc2)oc2cc(Br)c(O)cc12 | 13.8% (active) |
| COc1ccc(Br)cc1C(=O)NC(=S)Nc1cc(-c2nc3ccccc3[nH]2)ccc1C | 25.9% (active) |
| Cc1ccc(NC(=O)c2cccs2)cc1S(=O)(=O)N(C)C | -5.63% |
| Cn1cccc1C(=O)OCC(=O)NCCc1ccccc1 | -0.25% |
| CCC[C@@H]1C[C@@]1(CCC)[C@@H](NC(=O)c1ccccc1)c1ccc(C(=O)OC)cc1 | -0.95% |
| CCOCCCNC(=O)C(=O)NCCCOCC | -0.68% |
| Cc1ccc(C)c(NC(=O)C(OC(=O)c2ccc(C)s2)c2ccccc2)c1 (configuration not stated) | -6.89% |
| O=C(COC(=O)c1c(Cl)cccc1Cl)Nc1cccc(S(=O)(=O)NC2=NCCCCC2)c1 | 1.06% |
| Cc1cc([N+](=O)[O-])ccc1NC1CCCC1 | 12.8% (active) |
| CN(C)c1ccc(NC(=S)N(CCc2ccccc2)C2CC(=O)N(c3c(Cl)cccc3Cl)C2=O)cc1 (configuration not stated) | -2.73% |
| O=C(Cc1ccccc1)Nc1cccc(C(=O)N/N=C/c2ccco2)c1 | 1.04% |

| Structure (SMILES) | Tm shift relative to glycine control |
| --- | --- |
| Oc1ccc(N=Cc2sc3ccccc3c2Cl)cc1 | 15.5% (active) |
| CSCCC(NC(=O)c1ccccc1)C(=O)N1CCN(Cc2ccc(Cl)cc2)CC1 (configuration not stated) | 18.1% (active) |
| O=C(CNC(=O)c1ccco1)NNC(=O)c1ccc(Br)cc1 | 0.51% |
| CCOc1ccccc1NC(=O)Cn1ncc2ccc([N+](=O)[O-])cc21 | 1.06% |
| CC(=O)c1ccc(S(=O)(=O)NC2CC(=O)N(c3ccc4c(c3)OCCO4)C2)cc1 (configuration not stated) | 15.5% (active) |
| O=C(NCC1(N2CCCCC2)CCCCC1)c1cccc(S(=O)(=O)Nc2ccccc2Cl)c1 | -0.85% |
| Cc1[nH]n(C(N)=S)c(=O)c1N=Nc1ccc(Cl)cc1Cl | 15% (active) |
| O=C(COc1ccccc1F)Nc1nc(-c2ccccn2)cs1 | -41.9% |
| Cc1cccc(C=CC(=O)c2ccc(Cl)cc2)c1 | 4.44% |
| Cc1ccc(NC(=O)CCN2C(=O)c3ccccc3C2=O)cc1C | -0.19% |
| Cc1cc(NC(=O)c2cc3ccccc3o2)no1 | 2.81% |
| Cc1ccc(NC(=O)CSc2nc(CSc3ccc(C)cc3)cc(=O)[nH]2)cc1 | -30.2% |
| CC1CN(CC(=O)NC(C)c2ccccc2)CC(C)O1 (configuration not stated) | -1.03% |
| O=C(Nc1ccc(C(F)(F)F)cc1)c1cccc(-n2cnnn2)c1 | -5.14% |
| c1ccc(-c2ccc3c(c2)NC(C2Nc4cc(-c5ccccc5)ccc4O2)O3)cc1 (configuration not stated) | 0.36% |
| CCOc1ccc2[nH]c3nc(SCC(=O)NC4CCCC4)nnc3c2c1 | -4.45% |
| COc1ccc(NS(=O)(=O)c2cc(C(=O)Nc3ccccc3C(=O)O)ccc2C)cc1 | 1.75% |
| CSc1nc2ccc(NC(=O)c3c(F)cccc3F)cc2s1 | 3.67% |
| Cc1cccc(NC(=S)N2CCC(C(=O)c3ccc(F)cc3)CC2)c1 | -1.17% |
| O=C(CNS(=O)(=O)c1ccc2ccccc2c1)Nc1ccc(F)c(F)c1F | 35% (active) |
| O=C(/C=C/NCc1ccc(F)cc1)c1ccccc1 | 0.09% |
| O=C(Nc1cccc(Cl)c1)Nc1ccccc1NS(=O)(=O)c1cccs1 | 30.3% (active) |
| Cn1nc(C(=O)OCC(=O)N(Cc2ccccc2)C(C)(C)C)c2ccccc2c1=O | 0.45% |

— PubChem BioAssay AID1259313 (Sanford-Burnham Center for Chemical Genomics, 2017)
